The list is not random: actives were taken first. Their share in the collection is about 1.7%.
aDG glyco up = alpha-DG glycosylation activation; Pro5-aDG cells, alpha-DG glycosylation AlphaScreen (IIH6); 0% Pro5, 100% B10-LARGE cell signal; activation, % at 10 µM; 360,000 compounds, 0.22% hits;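 active means activation of at least 8% versus controls, or a plate z-score of at least 8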;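 further: Pro5 are CHO cells carrying HIG-tagged alpha-DG that lacks glycosylation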
ARNT-TACC3 inh = disruptors of human ARNT/TACC3 interaction; Q9Y6A5; AlphaScreen His-ARNT PAS-B/GST-TACC3 binding, luminescence; TACC3 fragment carries E629A point mutation; inhibition, % at 9.99 µM; 390,000 compounds, 0.66% hits; AID 623870;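 active means mean inhibition of replicates at least 50% and at least half of replicates each reaching 50%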
Vif inh = blocks HIV Vif function; HEK293T cells, Vif self-association by quenched fluorescence, imaging, 24 h; 340,000 compounds, 0.35% hits; inhibition, % at 7.49 µM; in the data active means inhibition above about 50%, passing the limit was not always enough
Glyco luc inh = N-linked glycosylation inhibition; D54 ERlucT glycosylation luciferase reporter, 24 h; percent of 100 nM tunicamycin response; reporter increase, % at 12.5 µM; 360,000 compounds, 0.23% hits;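 active means mean luciferase reporter signal, scaled so untreated is 0 and the glycosylation-blocking control 100, at or above a set limit in every replicate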;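 further: luciferase carries N-glycosylation sites so blocking glycosylation raises the light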
Cardio protect = myocardial damage modulation in H9c2 cells; H9c2 cardiomyocytes, H2O2 injury protection, ATPLite, 2 h; protection from H2O2 cell death, % at 20 µM; 360,000 compounds, 0.63% hits;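 active means compounds giving at least 50% protection of heart cells from peroxide-induced death in the single-dose screen, raw or plate-pattern-corrected value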
Numbers stand for hits; 0 = inactive; - = no result shown.

SMILES	aDG glyco up	ARNT-TACC3 inh	Vif inh	Glyco luc inh	Cardio protect
Cc1ccc(-c2n[nH]c(=O)c3ccccc23)cc1S(=O)(=O)NCCN1CCOCC1	0	0	0	0	48.8
COc1cc2c(cc1OC)/C(=C/C(=O)c1ccc(OC)c([N+](=O)[O-])c1)NCC2	0	0	53	0	0
CCCNC(=O)N1C[C@@H]2[C@H](c3ccccc31)[C@H](CO)N2C(=O)C1CCOCC1	-	0	-	-	-
COCC(=O)N1CC[C@H]2[C@@H]1c1cc(-c3ccc(F)cc3)ccc1N(C)[C@H]2CO	-	0	-	-	-
COc1ccc(CC(NC(C)=O)C(=O)NC2CCN(C(=O)c3cnccn3)CC2)cc1 (stereo not given)	0	0	0	0	0
O=C(c1cc2ccccc2oc1=O)N(Cc1ccco1)Cc1cccs1	0	0	59	0	0
CN(C)c1ccc(C(=O)Nc2nnc(-c3ccc(Cl)cc3)o2)cc1	0	0	0	0	53
CCC(=O)N1CC[C@H]2[C@@H]1c1cc(C#Cc3ccccc3OC)ccc1N(C)[C@H]2CO	-	0	-	-	-
COc1cc(C(=O)Nc2cc3c(cc2N2CCCCC2)n(C)c(=O)n3C)cc(OC)c1OC	0	0	0	42	53
Cc1cc(C)c(S(=O)(=O)N2CCN(S(=O)(=O)N3CCOCC3)CC2)c(C)c1	0	0	68	0	0
CN(C)CC[C@@H](c1ccc(Cl)cc1)c1ccccn1	0	0	0	0	0
COCC(=O)N(C)C[C@H]1Oc2ncc(C3=CCCC3)cc2C(=O)N([C@H](C)CO)C[C@@H]1C	-	0	-	-	-
CC/C(=N/Nc1cccc(C)c1)c1cnnc(SC)n1	0	-	82	0	0
O=C(CSc1n[nH]c(-c2ccncc2)n1)Nc1ccccc1	0	-	0	0	0
COc1cccc(/C=N/NC(=O)CNC(=O)/C=C\c2ccccc2)c1O	0	0	0	0	52.1
COc1ccc2[nH]c3c(=O)n4c(nc3c2c1)SCC4	0	0	0	0	0
O=S(=O)(C/C(=C/CO)S(=O)(=O)c1ccccc1)c1ccccc1	0	0	62.4	0	0
COc1cccc(-c2cc(C(F)(F)F)nc(-n3cncn3)n2)c1	0	0	0	0	0
COc1ccccc1CNc1nc(=S)[nH]c2cc(OC)c(OC)cc12	0	53.5	0	0	0
C[C@@H]1CN([C@@H](C)CO)S(=O)(=O)c2ccc(C3=CCCC3)cc2O[C@H]1CN(C)C(=O)c1ccc(F)cc1	-	0	-	-	-
COc1cc2[nH]c(=S)nc(NCCc3ccc(S(N)(=O)=O)cc3)c2cc1OC	0	70.4	0	0	0
S=c1c2c(nc3nc[nH]n13)CCC2	0	35	0	0	0
CCOC1=C2[C@H](c3ccccc3Cl)N(S(=O)(=O)c3ccc(C)cc3)C[C@H]2C(C#N)(C#N)C(C#N)(C#N)C1	0	-	-	0	0
COc1cccc(Nc2nc3ccccc3n3nnnc23)c1	0	0	0	0	68.1
Cc1csc2c(N3CCN(S(=O)(=O)c4ccc(Cl)cc4)CC3)ncnc12	0	0	0	0	0
SMILES	aDG glyco up	ARNT-TACC3 inh	Vif inh	Glyco luc inh	Cardio protect
CC(C)NC(=O)[C@@]1(c2ccc([N+](=O)[O-])cc2)CC(=O)N(CC23CC4CC(CC(C4)C2)C3)[C@@H]1c1ccc(CO)cc1	-	0	-	-	-
CCc1noc(C)c1C(=O)NNC(=O)c1ccc(Br)cc1	0	0	0	0	0
Clc1ccc(-n2nnnc2Sc2ncnc3sccc23)cc1	0	0	184.1	0	0
Cn1nnnc1Sc1ncnc2scc(-c3ccc4c(c3)OCO4)c12	0	47.4	0	0	0
CO[C@H]1CC[C@H]2CCN(C)C(=O)[C@@H](C)N(C)C(=O)c3cc(C#N)ccc3OC[C@@H]1O2	-	0	-	-	-
COc1ccc(-c2cc(-c3cccs3)c(C#N)c(SCC(=O)NCc3ccco3)n2)cc1	0	0	51.5	0	0
CCCN1C[C@H](C)[C@@H](OC)CN(C)C(=O)c2cc(NC(=O)c3cccc(F)c3)ccc2OC[C@@H]1C	-	0	-	-	-
Cc1noc(C)c1S(=O)(=O)N(C)C[C@H]1OCCCC[C@H](C)Oc2ccc(NC(=O)c3ccccc3)cc2C(=O)N([C@H](C)CO)C[C@@H]1C	-	0	-	-	-
O=C(NNC(=O)c1ccc[nH]1)Nc1cc(Cl)cc(Cl)c1	0	-	55	0	0
CCN(CC)CC(C)CNC(=O)CC(C(=O)N1CCc2ccccc21)n1ccnc1 (stereo not given)	0	0	123	0	0
